# High-throughput results deposited in PubChem by National Center for Advancing Translational Sciences (NCATS).
# Hits are enriched below; roughly 10% of the tested compounds scored in any of these assays.
# hNpr1 antagonist – antagonists of human natriuretic peptide receptor Npr1; P16066; HEK293 hNpr1 GloSensor cGMP, ANP-stimulated luminescence; Potency, µM (series often up to 46.3 µM), without a hit: at the top dose activity change, negative = inhibition, hits mostly inhibitors; 76,000 compounds, 1.6% hits; AID 1347048; calls by dose curve; note: nearly all actives have a fitted effect of over 60% in size
#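 HEK293 cells stably expressing human Npr1 and cGMP GloSensor pGS-40F, loaded 2 h with 2% GloSensor reagent, given compound 30 min at room temperature. Luminescence read before and 20 min after 0.1 nM hNppA.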
# HEK cytotox – cytotoxic compounds in HEK 293 cells | HEK 293 viability, ATP luminescence (CellTiter-Glo), 48-72 h | Potency, µM (series often up to 115 µM), for inactives: top-dose activity change, negative = cytotoxicity, most hits filed as inhibitors | 94,000 compounds, 6.6% hits; note: nearly all actives have a fitted effect of over 60% in size
#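 ATP-coupled CellTiter-Glo luminescence served as viability read-out, recorded 10 min after reagent addition at room temperature. HEK 293 cells, 250 cells/well, had been incubated with pintool-transferred compound for 48 or 72 hr at 37 degree Celsius.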
# GPT2 inh – blocks human glutamate pyruvate transaminase 2; Recombinant GPT2, coupled pyruvate oxidase/HRP Amplex Red fluorescence; Potency, µM (titrated, usually from 57.7 µM), inactives show at the top dose activity change, negative = inhibition, most hits filed as inhibitors; 100,000 compounds, 0.25% hits; note: nearly all actives have a fitted effect of over 60% in size
# Target sequence (Q8TD30 whole entry, looked up): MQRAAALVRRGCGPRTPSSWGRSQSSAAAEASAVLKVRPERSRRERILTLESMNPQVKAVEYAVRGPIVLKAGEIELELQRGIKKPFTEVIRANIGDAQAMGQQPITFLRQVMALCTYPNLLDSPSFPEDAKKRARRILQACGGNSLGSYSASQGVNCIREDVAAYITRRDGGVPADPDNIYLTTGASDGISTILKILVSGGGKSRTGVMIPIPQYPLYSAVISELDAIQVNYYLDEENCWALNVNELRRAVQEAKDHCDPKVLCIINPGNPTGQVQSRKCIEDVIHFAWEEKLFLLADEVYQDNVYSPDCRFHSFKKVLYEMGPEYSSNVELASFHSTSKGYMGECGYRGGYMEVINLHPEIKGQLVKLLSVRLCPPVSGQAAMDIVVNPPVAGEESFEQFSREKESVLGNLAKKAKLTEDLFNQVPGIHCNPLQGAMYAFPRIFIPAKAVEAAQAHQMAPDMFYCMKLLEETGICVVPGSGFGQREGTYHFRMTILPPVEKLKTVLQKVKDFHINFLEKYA
#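 Fluorescence read-out: pyruvate from GPT2 turnover coupled to pyruvate oxidase, HRP and Amplex Red (0.2mM ThPP, 0.2U/mL PO and HRP, 50uM Amplex final). Substrates 250uM a-KG, 2mM L-alanine; enzyme 10ng/uL; 30 min RT.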
# NIH3T3 tox – cytotoxic compounds in NIH 3T3 cells; NIH 3T3 viability, CellTiter-Glo ATP luminescence, 48-72 h; Potency, µM (titrated, usually from 96.7 µM), without a hit: at the top dose activity change, negative = cytotoxicity, actives largely listed as inhibitors; 94,000 compounds, 4.3% hits; note: nearly all actives have a fitted effect of over 55% in size
#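 Viability of NIH 3T3 cells after 48 or 72 hr compound treatment at 37 °C was assessed by CellTiter-Glo, with luminescence imaged following a 10 min room-temperature step.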
# FLuc inh – Photinus pyralis luciferase inhibition; P08659; purified P. pyralis luciferase, luminescence, biochemical; Potency, µM (titrated, usually from 115 µM), hits mostly inhibitors; 76,000 compounds, 2.5% hits; note: nearly all actives have a fitted effect of over 65% in size
#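 Luminescence read by CCD imager after adding enzyme (10nM final) to wells holding compound, titrated in qHTS. Substrates 10uM each D-luciferin and ATP; buffer 50mM Tris acetate pH 7.5, 10mM Mg acetate, Tween-20, BSA.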
# Active calls of the source: *; i = inactive; ? = inconclusive; · = no result given; ! = a repeat was not active; [ ] = dose if it differs, or a comment. Unless noted, calls come from the whole dose curve; as a rule, active = well fitted curve in the direction sought with a large enough effect; inconclusive = small, poorly fitted or top-dose-only effect, or another doubt; inactive = no such curve, though single readings can be large; an effect the other way counts as inactive or inconclusive. % is set by controls: 0 for no effect and ±100 for the full control effect; potency is the fitted concentration of half-maximal effect.
SMILES,hNpr1 antagonist,HEK cytotox,GPT2 inh,NIH3T3 tox,FLuc inh
Fc1ccc(-c2cc(-c3cn[nH]c3)c3cncn3c2)cc1,-15.2%[70.6 µM],?,-18.8%[88.5 µM],44.7µM*,i
COc1ccc(-c2cccc(C(=O)N3CCOCC3)c2)nn1,·,-7.4%[172 µM],·,-15.8%[138 µM],·
c1ccc(-c2nc3ccncc3[nH]2)nc1,8.2%[70.6 µM],44.7µM*!,0.5%[88.5 µM],?,i
Cc1cccc(-c2cccc(CN3CCC(NC(=O)Cc4ccccn4)CC3)c2)c1,·,?,i,44.7µM*,·
COc1ccc(-c2cc(N3CCCC(NC(=O)c4cccc(Br)c4)C3)n[nH]2)cc1 (centres undefined),-29.4%,?,-11.2%,?,?
O=C(c1nc(-c2ccccc2)c2ccccn12)N1CCOCC1,-12.5%[70.6 µM],89.1µM*,i,?,i
COc1ccc(-c2ccc3ncc(Nc4cccc(Cl)c4)n3n2)cn1,?,44.7µM*,?,?,i
OC(COc1ccccc1CNC1(c2ccccc2)CC1)CN1CCCCC1 (centres undefined),0.0%,?,i,?,i
CCC1=C(C(=O)OC)C(c2ccccc2OC)N2C(CC(=O)NCc3ccco3)=CSC2=N1 (centres undefined),-13.4%,?,4.1%,-20.5%,i
COc1ccccc1-c1cc2c(ccn2CC2CCN([S+](C)(=O)[O-])CC2)c(N2CCOCC2)n1,-5.5%,?,-13.2%,?,i
CC(C)(C)c1cc(C[C@@H]2C[C@H](NS(C)(=O)=O)C2(C)C)no1,-2.3%[70.6 µM],?,-9.1%[88.5 µM],-14.6%[174 µM],i
O=C(NCc1cccnc1)c1ccc2c(c1)n(Cc1ccccc1)c(=O)c1ccnn12,0.0%,-13.4%,i,-5.7%,i
COc1ccc(Cl)cc1C(=O)N1CCCN(c2cc(-c3ccc(C)c(C)c3)[nH]n2)CC1,-20.3%,?,?,39.8µM*,i
O=c1c2nc(N3CCC(c4ccccc4)CC3)ccc2ncn1-c1cccnc1,3.3%[70.6 µM],?,0.5%[88.5 µM],?,?
O=C(c1cc(C2CC2)nc2c1c(C1CCCN1)nn2-c1ccccc1)N1CCC(F)CC1 (centres undefined),·,?,4.4%,31.6µM*,·
C#CCNC[C@@H]1C=C(C)[C@H](Cc2nnc(-c3ccccc3F)o2)C[C@H]1C(C)C,-1.9%[70.6 µM],70.8µM*,0.1%[88.5 µM],?,i
CC1(c2noc(C3CC3)n2)CCN(C(=O)CCc2nc3ccc(Cl)cc3[nH]2)CC1,-19.8%,?,i,-23.1%,i
O=C(c1nccc2ccccc12)N1CCC(n2cc(-c3nc(-c4ccccc4)no3)nn2)C1 (centres undefined),?,28.2µM*,i,?,44.7µM*
CCC1Oc2ccc(NC(=O)COc3ccccc3)cc2CN(Cc2cccc(OC)c2)C1=O (centres undefined),-2.7%,44.7µM*,-1.5%,?,i
CSCC(=O)N1CC[C@H](NC(=O)Nc2ccc(F)cc2F)[C@H]1C(=O)N[C@H](Cc1ccccc1)C(N)=O,1.3%,-2.9%,3.3%,-10.7%,i
CC1CCC2(CC1)OCC(C(=O)NCc1ccccc1)N2C(=O)c1ccc(Cl)c(Cl)c1 (centres undefined),0.4%,?,-8.5%,20µM*,i
CC(=O)c1cccc(NC(=O)c2cc3c(n2C)CCN(Cc2cccc(F)c2)C3)c1,4.7%,?,4.3%,-28.4%,?
CCCNC(=O)NC[C@@H]1C=C(C)[C@H](Cc2nc3ccccc3[nH]2)C[C@H]1C(C)C,?,100µM*,1.8%[88.5 µM],35.5µM*,i
CCCN(CC1CCOC1)C(=O)Nc1cc(C)ccc1C (centres undefined),-2.3%,-6.0%,i,i,i
CCOc1cc(C(=O)N2CCC(Cc3nc(-c4ccc(F)cc4)no3)CC2)cc(OCC)c1OCC,?,35.5µM*,-14.5%,31.6µM*,i
SMILES,hNpr1 antagonist,HEK cytotox,GPT2 inh,NIH3T3 tox,FLuc inh
Cc1ccsc1C(=O)Nc1ccc2ncnc(N3CCCCC3)c2c1,?,31.6µM*,-1.3%,35.5µM*,i
COc1ccc(CNC(=O)C2CCCN(c3nccc(Nc4ccccc4F)n3)C2)cc1 (centres undefined),·,28.2µM*,i,10µM*,·
O=C1c2c(nc(CNCc3cccc(F)c3)n2Cc2ccccc2)NCCN1Cc1cccc(Cl)c1,-23.8%,?,-2.5%,?,i
Nc1ncccc1CN1CC(COc2ccccc2)C2(C1)CN(c1ccccc1)C2 (centres undefined),-29.9%[70.6 µM],35.5µM*,-1.5%[88.5 µM],39.8µM*,i
c1csc(-c2nc3nccc(-c4ccncc4)n3n2)c1,3.4%,-4.0%,-6.0%,-14.5%,i
Clc1ccc2nc(-c3nc(C4CCOC4)no3)cn2c1 (centres undefined),0.3%,-1.2%,-10.7%,2.3%,?
O=S(=O)(c1ccccc1)N1CCN(c2cc(C3CC(O)C3)ncn2)CC1 (centres undefined),-20.8%,39.8µM*!,-10.9%,?,i
O=C(CC1CCCC1)N1CCC(C2CCN(Cc3cccc(F)c3F)CC2)C1 (centres undefined),1.8%,?,i,?,i
COc1ccc(CN2Cc3cc(NC(=O)c4ccc(Cl)cc4)ccc3OC(C)C2=O)c(OC)c1 (centres undefined),5.1%,?,-16.9%,?,i
CC1CCN(C(=O)C[C@@H]2c3nc(NC(=O)c4ccc(F)cc4)sc3C[C@@H]3[C@](C)(CO)[C@H](O)CC[C@]32C)CC1,-0.5%,?,-6.0%,79.4µM*,i
CC(C)CNC(=O)CC(c1cccc([N+](=O)[O-])c1)c1c[nH]c2ccccc12 (centres undefined),-15.9%,79.4µM*,i,?,i
O=C(c1ccoc1)N1CCN(c2cc(-c3cccs3)[nH]n2)CC1,-4.7%,1.4%,i,-9.7%,i
Cc1ccc(-n2c(C3CCN(C(=O)Cc4ccccc4)CC3)n[nH]c2=O)cc1,4.9%,4.3%,i,?,i
O=C1COc2ccc(Nc3cccnc3)nc2CN1Cc1ccc(C(F)(F)F)cc1,-24.0%[70.6 µM],89.1µM*,-1.9%[88.5 µM],?,i
CC1=C[C@@H](CNC(=O)CN(C)C)[C@H](C(C)C)C[C@H]1Cc1nnc(-c2ccccc2F)o1,-0.6%[70.6 µM],?,-6.3%[88.5 µM],31.6µM*,i
Cn1cnc(S(=O)(=O)N2CCCC(Cn3cnc4cccnc43)C2)c1 (centres undefined),-8.1%,1.5%,-21.8%,-28.2%,i
O=C(COc1ccccc1)N1CC(CNc2cccnc2)C2(C1)CN(c1ccccc1)C2 (centres undefined),-11.5%[70.6 µM],70.8µM*,i,?,i
